Assay outcomes deposited in PubChem BioAssay by several laboratories.
An excerpt weighted towards active compounds, which were near 2.3% of everything screened.
GLD-1 TGE inh = GLD-1/TGE RNA complex disruptors, primary screen, biochemical, fluorescence polarization; purified GLD-1 + fluorescein TGE RNA; 320,000 tested, 0.44% active; inhibition, % at 5.96 µM;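 active = percent inhibition above a per-plate cutoff, the plate mean of test compounds plus 3 SD, cut at about 30% in these data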;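 also: 0% = DMSO wells with GLD-1 and probe and 100% = wells lacking GLD-1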
Mcl1 Bid PPI = Mcl-1/Bid binding inhibitors, primary screen, biochemical, TR-FRET, 1536-well. Induced myeloid leukemia cell differentiation protein Mcl-1 (Homo sapiens), Q07820. TR-FRET Mcl-1/Bid-Dy647 peptide binding. inhibition, % at 21.7 µM. 220,000 tested, 0.97% active. AID 1021, 2008;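 active = compounds that cut the binding signal by more than half at the single screening dose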;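 also: His-tagged Mcl-1 with europium anti-His antibody binding Bid BH3 peptide; 0% = Mcl-1 plus peptide wells and 100% = peptide-only wells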
Target sequence (Q07820 whole entry, looked up): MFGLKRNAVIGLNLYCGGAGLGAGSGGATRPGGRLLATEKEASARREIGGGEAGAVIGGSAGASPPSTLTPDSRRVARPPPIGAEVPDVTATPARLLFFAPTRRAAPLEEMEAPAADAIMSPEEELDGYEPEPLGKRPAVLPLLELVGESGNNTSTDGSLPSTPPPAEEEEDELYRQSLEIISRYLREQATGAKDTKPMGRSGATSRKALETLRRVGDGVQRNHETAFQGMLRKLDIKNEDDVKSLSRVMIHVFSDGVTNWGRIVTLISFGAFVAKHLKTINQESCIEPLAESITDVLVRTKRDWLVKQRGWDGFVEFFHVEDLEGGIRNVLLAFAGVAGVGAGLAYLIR
MCL1-BIM inh = inhibitors of MCL1 binding to BIM-BH3, primary screen, biochemical, fluorescence polarization; Induced myeloid leukemia cell differentiation protein Mcl-1 (Homo sapiens), Q07820; GST-MCL1 / FITC-Bim-BH3 fluorescence polarization; inhibition, % at 10.9 µM; 320,000 tested, 0.68% active;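 active = inhibition above the mean inhibition of all tested compounds plus 3 SD, set per campaign, cut at about 40% in these data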;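 also: 0% = DMSO wells and 100% = unlabeled Bim-BH3 peptide control; higher means more loss of mP so more displacement of Bim peptide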
Mcl1-Noxa inh = Mcl-1/Noxa binding inhibitors, primary screen, biochemical, TR-FRET, 1536-well | Induced myeloid leukemia cell differentiation protein Mcl-1 (Homo sapiens), Q07820 | TR-FRET Mcl-1/Noxa peptide binding, 2 h | inhibition, % at 21.7 µM | 220,000 tested, 1.5% active | AID 1022, 2008;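 active = compounds that cut the protein-peptide binding signal by more than 50% relative to plate controls in a single-dose test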;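 also: His-tagged Mcl-1 with rhodamine Noxa BH3 peptide and terbium anti-His antibody; 0% = Mcl-1 plus Noxa peptide wells and 100% = peptide-only wells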
Bcl-xL primary = inhibitors of human Bcl-xL, primary screen, biochemical, fluorescence polarization, HTS; inhibition, % at 10.9 µM; 320,000 tested, 0.7% active; GST-Bcl-xL / FITC-Bim BH3 peptide fluorescence polarization;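 active = inhibition above the mean of all tested compounds plus 3 SD, cutoff set per campaign, cut at about 30% in these data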;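 also: 0% = DMSO wells and 100% = unlabeled Bim-BH3 peptide competitor; inhibitors lower millipolarization by displacing the labeled peptide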
Target sequence (Q07817 whole entry, looked up): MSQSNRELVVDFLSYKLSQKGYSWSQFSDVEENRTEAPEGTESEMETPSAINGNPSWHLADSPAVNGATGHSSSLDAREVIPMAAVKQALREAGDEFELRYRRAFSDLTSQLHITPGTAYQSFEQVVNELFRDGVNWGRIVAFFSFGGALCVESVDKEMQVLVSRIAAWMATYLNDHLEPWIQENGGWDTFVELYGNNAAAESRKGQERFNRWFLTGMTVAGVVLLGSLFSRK
Mcl-1 Bim block = inhibitors of Bim peptide binding to Mcl-1, primary screen, biochemical, bead-based flow cytometry, multiplex | Induced myeloid leukemia cell differentiation protein Mcl-1 (Homo sapiens), Q07820 | Bim peptide-Mcl-1 binding | inhibition, % at 10 µM | 190,000 tested, 0.1% active; in the data active = inhibition above about 40%;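 also: 0% = no compound tracer wells and 100% = peptide blocker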
Active calls of the source: *; nt = not tested or not shown.

SMILES | GLD-1 TGE inh | Mcl1 Bid PPI | MCL1-BIM inh | Mcl1-Noxa inh | Bcl-xL primary | Mcl-1 Bim block
Cc1cc(N)n(-c2ccc3ccccc3c2)n1 | 2.2 | 96.4* | 7.3 | -8.7 | 6.4 | 0.0
Cc1ccc2oc(=O)c3cnn(CC(=O)NC4CCCCC4C)c3c2c1 (stereo not drawn) | 6.0 | 65.2* | 8.7 | -5.6 | 2.5 | 0.0
CC1OC23CCCCC2C(C#N)(C(=N)O3)C1(C#N)C#N (stereo not drawn) | 15.4 | -15.3 | 20.9 | 7.2 | 25.6 | 2.0
O=C(NCc1ccc(Cl)cc1)c1cnccn1 | 5.0 | -33.5 | -1.5 | 12.6 | -1.7 | 1.0
CC1CCCN(C(=S)Nc2ccc3nc4n(c(=O)c3c2)CCCCC4)C1 (stereo not drawn) | 1.4 | 97.2* | 8.7 | 4.7 | 2.2 | -3.0
O=C(Nc1nc(-c2ccccn2)cs1)c1ccc([N+](=O)[O-])o1 | 5.2 | -16.2 | 34.3 | 90.2* | 28.4 | nt
Cc1cc(NC(=O)CCN2C(=O)/C(=C\c3ccccc3)SC2=S)no1 | -1.7 | -4.7 | 3.0 | 71.5* | 2.1 | nt
COC(=O)CSc1n[nH]c(-c2cccnc2)n1 | -0.4 | -2.1 | 5.2 | 16.1 | 7.6 | -2.0
CCCCC(c1nnnn1C(C)C)N1CCN(C(=O)c2ccco2)CC1 (stereo not drawn) | 7.7 | nt | -0.3 | nt | 1.4 | nt
N#CC(C(=O)Nc1ccc(Cl)cc1)=C1Nc2ccccc2N1 | 5.6 | -1.5 | 2.3 | 50.6* | 1.8 | 1.0
CC(Sc1ccc(Cl)cc1)C(=O)Nc1ccccc1-c1ccccc1 (stereo not drawn) | 4.3 | 2.6 | 2.6 | 71.2* | -0.5 | -2.0
COc1ccc(-n2nc(C)cc2N)cc1 | 2.5 | -19.6 | -0.6 | 7.5 | 0.8 | -4.0
O=C1N=c2ccccc2=C1c1sc(=S)n(Cc2ccccc2Cl)c1O | -3.9 | -22.1 | 10.9 | 3.2 | 5.3 | nt
CCCSc1nnc(NC(=O)CSc2sc3c(O)cc(=O)[nH]c3c2C#N)s1 | 1.8 | nt | 39.0 | nt | 19.2 | nt
Cc1ccc(NC(=O)CN2C(=O)S/C(=C\c3cc(C)n(-c4ccc(C(=O)O)cc4)c3C)C2=O)cc1 | -0.5 | -39.5 | -1.6 | 14.0 | 2.5 | -2.0
CSc1ccc(/C=N/Nc2cccc(C(=O)O)c2)cc1 | nt | 18.6 | nt | 99.0* | nt | -1.0
CN(C)c1ccc(NC(=O)c2cn(-c3ccccc3)nc2-c2cccs2)cc1 | 2.3 | 28.3 | 7.9 | 76.8* | 6.5 | -4.0
CC1CC(C)CN(c2ncnc3c2cnn3Cc2ccc(Cl)cc2)C1 (stereo not drawn) | 1.2 | 13.5 | 7.8 | 64.0* | 3.1 | -4.0
Cc1ccn2c(=O)nc(SCC(=O)NCc3ccccc3Cl)nc2c1 | 2.4 | nt | 17.9 | nt | 13.4 | nt
Cc1ccc(-n2cc(CN3CCCN(C=O)CC3)c(-c3ccc(F)cc3)n2)cc1 | 7.5 | 12.2 | 3.8 | 12.4 | 2.7 | -6.0
CCn1cc(C(=O)NCc2ccco2)c(=O)c2cc(S(=O)(=O)N3CCCCCC3)ccc21 | 2.6 | -12.9 | -2.8 | 12.3 | -2.5 | 0.0
CC(=O)Nc1cccc(-c2csc(Nc3ncccn3)n2)c1 | nt | -29.8 | nt | 29.1 | nt | -1.0
Cc1ccccc1NS(=O)(=O)c1ccc2[nH]cc(C(=O)N(C)Cc3ccco3)c(=O)c2c1 | -1.6 | 51.4* | 11.6 | 11.0 | 8.1 | -3.0
CCc1ccc(S(=O)(=O)/N=C2\C=CC(=O)c3ccccc32)cc1 | 5.6 | -12.4 | 18.7 | 86.6* | 13.9 | 1.0
CCCSC1=N/C(=C\C=C\c2ccco2)C(=O)S1 | -3.8 | 4.8 | 38.6 | 76.5* | 6.5 | 0.0
SMILES | GLD-1 TGE inh | Mcl1 Bid PPI | MCL1-BIM inh | Mcl1-Noxa inh | Bcl-xL primary | Mcl-1 Bim block
CN=c1scc(C)n1/N=C/c1cc(Br)c(O)c(OC)c1 | 6.1 | -40.1 | 7.2 | 52.6* | 7.1 | 0.0
Cc1ccc(C)n1-c1cc([N+](=O)[O-])ccc1-n1ccnc1 | -7.5 | -9.7 | -1.1 | 18.2 | 3.4 | nt
COc1ccc(OC)c(C2C3CN(C(C)C)CC=C3C(C#N)=C(N)C2(C#N)C#N)c1 (stereo not drawn) | 52.1* | -33.8 | 95.6* | 2.8 | 87.2* | -5.0
CN1CCc2c(OCC(=O)N3N=C(c4cccs4)CC3c3ccc(F)cc3)cccc2C1=O (stereo not drawn) | 3.1 | 53.9* | 4.9 | 9.9 | 1.8 | -4.0
Oc1oc(C=Nc2ccc(F)cc2F)c2ccccc12 | 2.9 | -5.0 | 6.2 | 45.1 | 4.6 | 0.0
COCCn1c(N)c(C(=S)NC(=O)c2cccs2)c(=O)[nH]c1=O | 3.2 | -6.3 | 7.5 | 70.1* | 11.3 | nt
C#C[C@]1(O)CC[C@H]2[C@@H]3CCC4=C(CCC(=O)C4)[C@H]3CC[C@@]21C | 4.7 | -3.5 | -1.2 | 9.0 | 1.9 | 0.0
COc1cccc(C(=O)Nc2cccc3c2ccc2cccn23)c1 | -1.1 | -12.7 | -6.1 | -4.2 | -3.6 | 0.0
COC(=O)c1cc(OCC(=O)Nc2ccc3c(c2)CCC3)cc(C(=O)OC)c1 | -2.1 | nt | nt | nt | nt | nt
CCCCc1nc2ccccc2c(NC(=O)CN(CC)CC)c1CCC | 0.5 | 50.6* | 6.3 | 20.4 | 3.0 | -45.0
COc1ccc(C(=O)N2CCC2)cc1S(=O)(=O)NCc1ccc(Cl)cc1 | 5.5 | nt | nt | nt | nt | nt
NCCCC[C@H](NC(=O)C1CCNCC1)c1nnc([C@@H](N)CO)o1 | -8.3 | 19.7 | -3.1 | 16.2 | 0.0 | -1.0
Cc1ccc(NC(=O)CSc2nnc(-c3ccco3)c(-c3ccco3)n2)cc1 | 1.4 | 2.3 | 32.7 | 90.2* | 22.7 | 2.0
O=C(Nc1cccc(-c2csc(-c3ccccc3)n2)c1)c1cccs1 | 4.9 | 96.3* | 0.0 | -7.8 | 0.0 | 1.0
O=C1C2CC=C(Cl)CC2C(=O)N1CN(Cc1ccco1)CN1C(=O)C2CC=C(Cl)CC2C1=O (stereo not drawn) | 44.3* | -77.3 | 51.4* | 39.3 | 45.2* | -3.0
Cc1c(Cl)cccc1NC(=O)c1ccc(OCC(=O)NCc2ccccc2)cc1 | -3.2 | -9.4 | -3.9 | -8.5 | 7.0 | -2.0
COc1cc(NC(=O)C/C(C)=N/NC(=O)Cc2ccc(Cl)cc2)c(OC)cc1Cl | 0.3 | -25.5 | 8.0 | 10.9 | 3.0 | 0.0
NC(=O)c1cc(NC(=O)CCCc2nc3ccccc3s2)cc(C(N)=O)c1 | -4.3 | -6.2 | 4.0 | -3.2 | 3.6 | nt
CC1=C(C#N)C(=O)N(C2CCS(=O)(=O)C2)C(=O)/C1=C\c1ccc(C)o1 (stereo not drawn) | -9.9 | 4.5 | 51.5* | 92.7* | 30.4* | nt
CCCSC1=N/C(=C\c2ccsc2)C(=O)S1 | -3.5 | -37.7 | 5.2 | 8.8 | 2.5 | 0.0
COc1ccc2c(=O)c3c(=O)n(-c4ccc(C)cc4)c(-c4ccccc4)nc3oc2c1 | 5.3 | 48.0 | 7.2 | 81.0* | 8.0 | nt
Cc1cc(O)cc2c(=O)c3ccccc3sc12 | -1.1 | -21.8 | 2.1 | 59.0* | 7.4 | 2.0
O=c1n(S(=O)(=O)c2cccc3cccnc23)c2ccccc2n1S(=O)(=O)c1cccc2cccnc12 | -1.4 | 91.4* | -1.1 | 9.7 | 2.4 | -6.0
